Source: PubChem (several laboratories)
NCOA1 inh = inhibits human SRC1 coactivator | AID 588354 | 360,000 compounds, 0.12% hits | inhibition, % at 3.6 µM | HEK293 GAL4-SRC1 luciferase reporter, luminescence;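 active = inhibition above the campaign mean plus 3 SD, with each screening campaign given its own cutoff, cut at about 60% in these data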;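 note: 0% = DMSO treated cells and 100% = gossypol at 36 µM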
SRC2 inh = human SRC2 (NCOA2) inhibition | HEK293 GAL4-SRC2 luciferase reporter, luminescence | inhibition, % at 9 µM | Q15596 | 370,000 compounds, 0.17% hits;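 active = inhibition above the mean inhibition of all tested compounds plus 3 SD, set per campaign, cut at about 52% in these data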;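 note: 0% = DMSO treated cells and 100% = cells given Gossypol at 36 µM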
LRH-1 inv ag = suppresses constitutive activity of human LRH-1 | HEK293T StAR-luciferase reporter, LRH-1 transfected, 24 h | inhibition, % at 3.6 µM | 360,000 compounds, 0.13% hits | O00482;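 active = inhibition above the mean inhibition of all tested compounds plus 3 SD, cut at about 73% in these data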;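 note: 0% = DMSO wells and 100% = reporter-only cells lacking LRH-1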
SRC3 inh = human NCOA3 inhibition; Q9Y6Q9; HEK293 GAL4-SRC3 luciferase reporter, luminescence; inhibition, % at 3.6 µM; 360,000 compounds, 0.17% hits;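 active = inhibition above a per-campaign cutoff, the mean of all compounds plus 3 SD, cut at about 60% in these data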;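 note: 0% = DMSO-treated cells and 100% = gossypol-treated cells at 36 µM; higher means less SRC3-driven luciferase light from the GAL4 reporter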
COUP-TFII inh = blocks human COUP-TFII nuclear receptor | 370,000 compounds, 0.7% hits | inhibition, % at 8.6 µM | AID 686940 | HEK293T NGFI-A luciferase reporter, luminescence;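 active = inhibition above a per-plate cutoff, mean inhibition of test wells between control levels plus 3 SD, cut at about 38% in these data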;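 note: cells cotransfected with COUP-TFII expression vector driving the NGFI-A reporter; 0% = median of COUP-TF2 test wells and 100% = reporter-only cells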
Gli-Sufu antag = antagonists of Gli-Sufu signaling; Sufu-KO-LIGHT fibroblasts, Gli luciferase reporter luminescence; inhibition, % at 5 µM; 340,000 compounds, 0.74% hits; AID 588413;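 active = inhibition above about 55%, limit read from the data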;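 note: 0% = DMSO-treated cells and 100% = wells with medium but no cells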
Gli antag conf = confirmation of Gli-SUFU pathway antagonists; shares compounds with Gli-Sufu antag; Sufu-KO-LIGHT cells, Gli luciferase reporter, luminescence; inhibition, % at 5 µM; 2,500 compounds, 40% hits; AID 602428;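 active = mean inhibition at 5 µM reaching about 45%, limit read from the data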;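 note: plate controls were DMSO-treated cells for no effect and wells lacking cells for full effect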
Gli cytotox = counter-screen for Gli-SUFU antagonists: cytotoxicity. shares compounds with Gli-Sufu antag. Sufu-KO-LIGHT cells cytotoxicity, ATP luminescence. cytotoxicity, % at 5 µM. 2,500 compounds, 32% hits. AID 651994;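 active = mean cytotoxicity at 5 µM above about 25%, limit read from the data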;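 note: cells exposed to compound overnight for roughly 16 to 18 hours; plate controls were DMSO wells with cells for no effect and medium without cells for full effect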
Wnt3a cs = inhibits Wnt3a reporter, counter-screen for Gli-SUFU antagonists. shares compounds with Gli-Sufu antag. Wnt-LIGHT cells, Wnt3a-driven luciferase reporter, luminescence. inhibition, % at 6.25 µM. 2,500 compounds, 20% hits;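 active = mean inhibition above about 25%, limit read from the data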
Numbers without * were called inactive; nt = no result shown. In the library only some 1.3% were active in any assay of this set; here they are far more common.

SMILES	NCOA1 inh	SRC2 inh	LRH-1 inv ag	SRC3 inh	COUP-TFII inh	Gli-Sufu antag	Gli antag conf	Gli cytotox	Wnt3a cs
COc1ccc(OC)c(NC(=O)O[C@@H]2CC[C@@]34CCCN3C(=O)CCC[C@H]4C2)c1	nt	nt	nt	nt	6.9	nt	nt	nt	nt
COC(=O)[C@]12C[C@H](CC(=O)N3CCCC3)C(=O)N(CCC3=CCCCC3)C1=C[C@H](C1CCCC1)O[C@@H]2C	nt	25.7	nt	nt	3.2	nt	nt	nt	nt
CCCCNC(=O)C1(C(C)=O)CC(C(=O)OCC)=NO1 (stereo unspecified)	nt	-4.8	nt	nt	18.6	nt	nt	nt	nt
COc1ccc(-c2c[n+](CC(=O)c3ccccc3)c3n2CCCCC3)cc1	20.8	-7.0	1.6	19.4	8.4	50.0	55.3*	24.8	-12.5
CCSc1nc(N)c(C#N)c(-c2ccco2)c1C#N	-13.9	-8.0	-1.4	-1.6	1.8	89.4*	30.0	0.9	-3.9
CCOC(=O)c1ccc(NC(=S)N(CCCN2CCN(C)CC2)Cc2cccs2)cc1	-2.4	-5.6	-9.0	11.3	-3.2	60.2*	9.6	26.5*	-19.0
N#Cc1c(N)nc2c(c1-c1ccco1)CCCCC2	5.8	3.2	-39.5	8.2	26.0	97.6*	27.4	18.9	-4.3
O=C(CCCCCCC(=O)Nc1ccccc1)NO	-493.3	-342.8	-50.4	-283.5	-90.4	83.9*	88.5*	17.9	-234.0
CCOC(=O)[C@]12CCCC3=C1N(CCC3)C(=O)[C@@H](CC(=O)NCc1ccc(OC)c(OC)c1)C2	nt	-2.9	nt	nt	5.0	nt	nt	nt	nt
COC(=O)c1cc2c(c3c4cc(F)ccc4n(S(=O)(=O)c4ccccc4)c13)C(=O)N(Cc1ccc(C(F)(F)F)cc1)C2	nt	9.7	nt	nt	-7.2	nt	nt	nt	nt
CC(C)Oc1ccccc1C1CC(=O)Nc2cc3c(cc21)OCCO3 (stereo unspecified)	8.8	16.7	7.7	13.7	-43.0	54.5	60.2*	59.4*	5.1
CCCC1CCC2(CC1)CCC2OC(=S)Nc1ccccc1C(F)(F)F (stereo unspecified)	nt	nt	nt	nt	-8.6	nt	nt	nt	nt
CCO[C@@H]1OC(C(=O)NCc2nc3ccccc3[nH]2)=C[C@H](C(C)(C)C)[C@H]1CCCO	-2.3	27.6	12.1	25.9	-99.3	50.6	58.0*	60.1*	-51.2
CCOC(=O)C1=CN(Cc2ccco2)S(=O)(=O)N(C)C1c1cccc(OC)c1 (stereo unspecified)	-2.1	8.3	-1.4	8.3	9.9	2.6	nt	nt	nt
Cc1ccc(/C=N/NC(=O)Cn2nccc2C)o1	-4.6	-1.4	0.7	0.2	-6.3	60.4*	7.1	-3.6	-3.6
CC(=O)NC1=NN(C(C)=O)C(C)(c2ccc3ccccc3c2)S1 (stereo unspecified)	5.0	-10.4	-12.7	16.8	1.6	4.2	nt	nt	nt
N#C/C(=C\c1ccc(Sc2nc3ccccc3[nH]2)o1)c1ccccc1	-7.7	11.5	8.2	-11.7	11.7	3.5	nt	nt	nt
CCOC(=O)C1=NN(C(=O)Nc2cccc(C(F)(F)F)c2)C2C(=O)N(c3cccc(C(F)(F)F)c3)C(=O)C12 (stereo unspecified)	0.5	11.9	16.2	7.2	1.7	70.5*	24.5	-9.1	6.8
O=C(NCCCn1ccnc1)/C(=C\c1cccnc1)NC(=O)c1ccco1	3.7	6.0	7.0	14.1	2.4	-3.3	nt	nt	nt
C[C@H]1COc2cccc(N3CCSCC3)c2S(=O)(=O)N1C	nt	-0.2	nt	nt	-20.1	nt	nt	nt	nt
NC1=NC[C@H](c2ccccc2)N1CCCCC1CCCCC1	-0.2	-27.6	-10.5	-6.8	0.8	61.8*	53.7*	34.2*	23.3
CCCCOc1ncnc2c1[nH]c1ccc(OCC)cc12	-5.9	-16.8	-20.7	2.3	-14.9	7.4	nt	nt	nt
CCCn1c(Sc2nc3c(c(=O)[nH]c(=O)n3C)n2CCC)nc2c1c(=O)[nH]c(=O)n2C	-1.9	1.9	0.3	-8.4	-3.3	99.0*	8.8	2.5	-3.8
COCCNC(=O)[C@]1(C#N)CC(=O)N(C)[C@@H]1c1ccccc1	nt	-14.7	nt	nt	-13.1	nt	nt	nt	nt
CN(C(=O)c1ccc(NC(=O)Cc2cccc(NC(=O)C3CCCN(C(=O)C4CCCCC4)C3)c2)cc1)C1CCCC1 (stereo unspecified)	-5.2	-20.2	-14.3	3.5	11.7	-4.8	nt	nt	nt
SMILES	NCOA1 inh	SRC2 inh	LRH-1 inv ag	SRC3 inh	COUP-TFII inh	Gli-Sufu antag	Gli antag conf	Gli cytotox	Wnt3a cs
FC(F)(F)c1ccc(Cl)c(CN2CCN(c3ncc(Cc4ccccc4)cn3)CC2)c1	nt	26.8	nt	nt	0.5	nt	nt	nt	nt
COc1cc(C2c3cc4c(cc3C(OC3OC5COC(c6cccs6)OC5C(O)C3O)C3COC(=O)C23)OCO4)cc(OC)c1O (stereo unspecified)	80.6*	-3.0	65.0	76.7*	-21.9	81.7*	80.9*	71.9*	57.3*
COc1cc2c(cc1OC)CN1CCc3cc(OC)c(OC)cc3C1C2 (stereo unspecified)	-15.4	3.0	15.6	0.0	-5.5	nt	nt	nt	nt
O=C(Cn1c(-c2ccccc2)c[n+]2ccsc12)c1ccc(Br)cc1	-26.1	-22.4	9.5	9.0	-18.2	50.4	45.1*	17.3	-30.7
COc1ccccc1CNS(=O)(=O)c1ccc(-c2cc(C)no2)cc1	-7.2	34.8	26.6	7.5	16.9	51.0	42.7	56.7*	-53.8
Cc1ccc(-n2c(SCC(=O)c3ccc(O)c(O)c3)nnc2-c2ccccc2)cc1	nt	11.2	nt	nt	-0.7	nt	nt	nt	nt
O=C(N[C@H](Cc1ccccc1)C(=O)NCc1ccco1)[C@H]1O[C@@H](n2ccc(=O)[nH]c2=O)[C@H](O)[C@@H]1O	nt	-10.8	nt	nt	-4.9	nt	nt	nt	nt
CN1/C(=C\C(=O)CSc2cccc[n+]2[O-])C(C)(C)c2ccccc21	-3.1	-10.9	-13.7	7.4	0.8	27.0	nt	nt	nt
CC(Oc1ccccc1)C(=O)Nc1ccc(C(N)=O)cc1 (stereo unspecified)	0.9	7.8	8.7	14.2	-6.3	52.4	19.0	4.0	-9.8
Cc1nnc(NC(=O)CSc2ncnc3c2cnn3-c2ccccc2C)s1	-14.0	-25.8	-11.5	8.8	10.0	1.5	nt	nt	nt
Cc1cccc(-n2ncc3c(NCc4cccnc4)ncnc32)c1	-72.3	-58.0	-125.2	-109.4	-26.9	-62.3	nt	nt	nt
Cc1cccc(-c2nc(CSCC(=O)NCc3cccs3)c(C)o2)c1	6.2	-61.2	7.0	15.9	13.0	55.0*	13.4	6.9	-7.3
CCOc1ccccc1OCCN1CCC(Cc2ccccc2)CC1	2.9	-13.3	-7.7	-26.8	7.4	8.9	nt	nt	nt
COCCNC(=O)CSCc1nc(-c2ccc(SC)cc2)oc1C	-7.3	1.8	-17.4	-2.5	0.6	55.2*	65.9*	11.9	7.9
COCCn1c(SCC(=O)c2c(-c3ccccc3)n(C)c3ccccc23)nnc1-c1ccncc1	3.0	-11.2	7.0	6.3	-4.2	1.4	nt	nt	nt
